For 108 sequences, z-score results are on record in PubChem BioAssay AID1508600 (Functional Genomics Laboratory (NCATS/FGL), 2020).

Among all 53,000 sequences or so, about 3,700 (7%) were called active. Shown is part of a subset that was picked to be rich in actives. A number with no mark means an inactive call.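 Rule for the calls: active = gene knockdowns whose robust z-score for IL-1 alpha signal is at least 2 or at most -2, so actives lie on both sides; inactive = the rest.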

The nature of the experiment: Components of the Cytosolic LPS Sensing Pathway: Gene Identification via Genome-wide siRNA Screen.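 Note: robust z of the log signal after scaling to non-targeting control siRNA wells of the plate.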 The following applies: RAW264.7 macrophages, IL-1a HTRF, actives lie on both sides, screened at 100 nM (by protocol), cells primed 5 h with Pam3CSK4 first. The gist of the method: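 Supernatant IL-1a by HTRF from RAW264.7 cells primed with Pam3CSK4 (5 hours) and transfected with LipidA (24 hour) after 48h siRNA knockdown at 100 nM; cell viability checked with CellTiter-Glo.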
As to GGUCUACGCGCUCUAUGAATT against Gpr150, the z-score is -1.03.

Take GCCAAGCUCGCCAAGAUUATT against P4ha2: the z-score is 0.273.

Turning to CCAGGGUGGUCUUUUGAAGTT against Eif1, the z-score is -1.66.

CCUCAAUUGCAUGUGACCUTT against Itgb1bp1: the z-score was -2.32 (active).

Turning to GGCCUACAGCUGGAAAGAATT against Chrm1, the z-score was 0.418.

Consider GCCCAUUCUAAACAAAUAATT against Ptcd1, for which the z-score is -0.825.

Turning to GGCCUUAAAGAAACACAAGTT against Hnrnph2, the z-score was 2.3 (active).

GGAUUCUAUGACAAAGACATT against Ddx3x: the z-score is 1.84.

With GGCUGUGCGUGUUACAAAATT against Erlin1, the z-score was 0.501.

In the case of GGUUAAGUUACUAACCCAGTT against 4931406C07Rik, the z-score is 1.01.

For GGAAAUAAAACAGAUUUGGTT against Atpaf1, the z-score was 0.576.

In the case of “GGUAUCUGUGUGACUUCACTT against Pgpep1”, the z-score is 3.63 (active).

Consider GGCUUUCCCAAAGACUUCUTT against Col11a2, for which the z-score is 0.518.

As for GGUUCAGACAACUCAGUGGTT against Pbx1, the z-score is 0.813.

As to GCUCUAGGCCAGAUGUUACTT against Slc13a3, the z-score is -0.476.

As for GGUGACAGGAAAGUUCUGUTT against Gsdmc2, the z-score was 2.07 (active).

In the case of GGUCAAUUCCAUGAUUACGTT against Pgm3, the z-score is 0.538.

Turning to GGUCACCAAGCAACACAAUTT against Fen1, the z-score was 2.56 (active).

On to CCAAAGAUACCAUUUUGCATT against Lypd8, for which the z-score is 0.599.

For CGCAGGUGAGAGCAAUGUUTT against Lrrn4cl, the z-score was -1.35.

In the case of GCCUUAUUACUGACCUUUUTT against Smarcd2, the z-score was 1.77.

Take GCUACUCUCGCCUGUUACATT against Dcaf12: the z-score was 0.0053.

For the sequence GGAGACAACCUGUACUCAGTT against Zfp352, the z-score is -3.18 (active).

On to GCAAGUCGAGGUAGAUUGCTT against Rap1a, for which the z-score was 0.515.

For the sequence GGAUUCCAGAGAAAUGUGATT against Lrrc66, the z-score is -2.62 (active).

As for CCCAGGCUAUUUCAACAAUTT against Arhgef11, the z-score is -1.24.

As to GGAGAUGAAGUUAAAGCGATT against Slc26a6, the z-score was 0.619.

As for GCAAAGUGGAUAUAGUGUCTT against Gprin1, the z-score is -0.217.

In the case of GGCUCACGAGGAACUAAAUTT against Ift52, the z-score is 0.115.

For GGCCAGGAGAUUCCUAUGATT against Shisa4, the z-score is -0.304.

GGAACACAGAGGUAAAAGGTT against Olfr446: the z-score was -2.66 (active).

For GGUUUCUUUGCCUACCCAGTT against Prrc2b, the z-score was -1.13.

As to GGAACAACUCCUGUUCCCATT against Obscn, the z-score is 1.85.

For the sequence GCUCUGAACUCAAUAAUAATT against Atg7, the z-score is -0.875.

For the sequence CGGGAAAGAGAUCAUCCCUTT against Nr1i2, the z-score was -3.3 (active).

In the case of GGUUUAUUGUAAUGGCUAATT against Olfr1271, the z-score was 0.452.

For the sequence GGGAUUUUAUCAUACAAACTT against Ppil4, the z-score is 0.774.

Turning to GGAAGUUUGUUUGCUGUUATT against Slx4ip, the z-score was 1.08.

For the sequence GGUUACCUAUUGGAUGACATT against Muc19, the z-score is -1.43.

For the sequence GGAUUCAAUUUUUUGCCAUTT against Pbdc1, the z-score is -1.74.

For the sequence GGGUUUUUGAUGAUGAUUCTT against Htatsf1, the z-score is -0.66.

As for GGAAUACGGAUUGAUGGAGTT against Fli1, the z-score is 2.19 (active).

Consider GGAUUCUCCAGACACCUUGTT against Styxl1, for which the z-score is -0.704.

On to GGCCUCAACUAAGAACCCUTT against Pcdh1, for which the z-score was -0.298.

Regarding CCAAGAUGCACAGUGAUAATT against Pknox2, the z-score was -0.925.

In the case of GGAGAGCUCCUAUAAUCCUTT against Plau, the z-score is 0.267.

As to GCCAAUCUGGUGAUACUUCTT against Vmn1r71, the z-score was -1.64.

For the sequence GGACUUGAACUGAAAAGUUTT against D830013H23Rik, the z-score was 1.01.

In the case of CCACACUUAGUCAUUUUCUTT against Paral1, the z-score was -2.06 (active).

Consider CCUUUUAGGGAAAUUUGCATT against Mcm9, for which the z-score is 0.651.

In the case of GCCUUGGAUAAACCAGACGTT against Mfsd4a, the z-score was -2.38 (active).

Take GGUGGAACACAUAUUUUAATT against Tbc1d13: the z-score was 0.837.

For GGAUAUUUAUUGUAUCCCATT against Col8a1, the z-score is -0.918.

As to CGUAUGGAGUCCAUUACUATT against Frmd4b, the z-score was 0.341.

With GGGAGAAAUGCCUUUAGUCTT against Erfe, the z-score was 3.79 (active).

In the case of GGUGCUUAAUUCCUGUCCCTT against Ggn, the z-score was -0.855.

On to GGCUGUCCUUUUCCUCUUATT against Yipf6, for which the z-score is 1.49.

Regarding GGCUCUAUCUUAAAAUAACTT against 4930542C12Rik, the z-score is 0.125.

Regarding GGUUCUUCCCACAGAAGACTT against Pggt1b, the z-score was 0.176.

GGGCAACCCACAAUAAAAATT against B9d1: the z-score is -1.66.

Turning to GAUGCGGCUCCUUGGAAUUTT against Slc51b, the z-score is 2.38 (active).

In the case of GGACAACUUCAACAGCACUTT against Rab13, the z-score is -1.31.

For GGCUCUUGAAAAAAACCCATT against Utp11, the z-score is 0.441.

For GCUCAAGAGUCUAACUCCCTT against Serinc4, the z-score is 0.558.

For the sequence GCCCUUACAUAAUAGCUUGTT against Tacr2, the z-score was 1.56.

On to GGACUACAUAAGGAAGGUUTT against Ccdc130, for which the z-score is 1.64.

On to GCCAUAAGAUGCUACAGUGTT against Tubb6, for which the z-score is 1.53.

For GGUCAUGAACCUCAUCAUCTT against Nckap1l, the z-score was -0.552.

GCUUCCUACGGUGUGUCAATT against Hnrnpu: the z-score was -2.43 (active).

On to CGUGUAACACACGAUUAGATT against Myot, for which the z-score is 0.587.

CCCUCAACCAUUGUUCGAGTT against Rasal1: the z-score is -0.328.

For the sequence GGGCCAACCCAGAAAAACATT against Plekha7, the z-score is -0.515.

Consider GCUGUGUAUGUAUUUCAUGTT against Rnf128, for which the z-score is 0.549.

For GGAAAACUAACCAAAAUAGTT against F3, the z-score was 1.45.

As to CAGAAUUCAGAUAAUCUUGTT against Defb22, the z-score is 1.06.

GGCACAUACGCUAUGAAGCTT against Prl2c5: the z-score was -0.0959.

As for “GGAAGUUCCACCAUACCUCTT against Cypt4”, the z-score is -2.5 (active).

With GGCAUCAAUAGGAAGAUGCTT against Rgs19, the z-score was 0.182.

With GGCUCUAAUGUAAUGAAUCTT against Fgf10, the z-score is 0.259.

With GGAAGUCAACCGAGUCUUCTT against Sp140, the z-score is 0.011.

For the sequence GCUCUGAUGGUCUACUGCUTT against Rgs3, the z-score was -0.347.

Take GGACAAGAUGUUGAGUAUUTT against Plrg1: the z-score was -2.23 (active).

For CCCUAAGUAUAGGAUCGGATT against Macroh2a1, the z-score was -1.07.

In the case of CCAUCUAUGGUAUGGAGCGTT against Abcg4, the z-score was 0.606.

Take GGACACAGACACCAAACAATT against Kat2a: the z-score is -1.71.

Take GGAAGUAGAUUUGAAGUUGTT against Btbd35f1: the z-score was 0.256.

For the sequence GGUUGGACGUGGUGAAGAATT against Chtf18, the z-score was -2.24 (active).

For GGCGAAAUGAACACAAAGCTT against Edf1, the z-score is 0.983.

In the case of UGACUUUUGGACACGAGGCTT against Trim15, the z-score was -0.159.

On to GGGACUUAGAAACAAUCCATT against Hsd3b4, for which the z-score was 1.77.

On to CGAGACUCUAUCUUUGUCCTT against St3gal3, for which the z-score was -0.785.

With CCAAAAUCGGGAAAGGAAATT against Ldb2, the z-score was -0.00816.

Take “CCUGGUUUACAUGUACGGGTT against Tap2”: the z-score was 0.494.

On to GGAAUGUUUGGUGCUAUGATT against Flvcr2, for which the z-score was 3.4 (active).

In the case of UGGCAAAAAGGUGAUAACUTT against Hbb-b2, the z-score is 0.86.

For AGGAAUGCCCAGGUCUCAGTT against Lst1, the z-score is -1.07.

For GGAAAAGUACACAAAGACCTT against Nkx2-1, the z-score is 2.16 (active).

As to GCUCAUCUCCUUGAAUUCATT against Agbl5, the z-score was 0.31.

With GCCAGUUGUGACAAAACUATT against Abca1, the z-score is -1.22.

Turning to GGUGCACUCUGUCAGUUCATT against Col27a1, the z-score is -0.352.

Turning to CGAGAGUCUAACCAAGUACTT against Arhgdib, the z-score is -1.89.

Take GGCGGUCAAGGGAAAAACATT against Tcf7: the z-score was 2.19 (active).

Consider GCAGGAUAUGUAAAGGUUUTT against Gimap3, for which the z-score is -0.924.

Turning to GGCAGUUUGACAACUUUAATT against Fibp, the z-score was -0.653.

On to GGAGUUACCUUUCGAUAGGTT against Exoc5, for which the z-score was 0.648.

Regarding GGUCACUGCUAAAGCCUGATT against Stoml3, the z-score was 0.864.

Take GGGCUUCUUCUGCUAUGACTT against Plppr2: the z-score was -2.2 (active).

In the case of GGAUGGAUUACUGAAAGUUTT against Wdr35, the z-score was 0.715.
